# FLuc counter: firefly luciferase modulation, counter-screen for miR-21 project; purified FLuc, Km substrates, luminescence inhibition; Potency, µM (doses to about 57.5 µM), for the others: at the top dose activity change, negative = inhibition, actives largely listed as inhibitors; hit rate 6.9% among 360,000; AID 588342;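 note: plate controls were vehicle for no effect and reference inhibitor for full effect; nearly all actives have a fitted effect of over 55% in size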
# Target sequence (P08659 whole entry, looked up): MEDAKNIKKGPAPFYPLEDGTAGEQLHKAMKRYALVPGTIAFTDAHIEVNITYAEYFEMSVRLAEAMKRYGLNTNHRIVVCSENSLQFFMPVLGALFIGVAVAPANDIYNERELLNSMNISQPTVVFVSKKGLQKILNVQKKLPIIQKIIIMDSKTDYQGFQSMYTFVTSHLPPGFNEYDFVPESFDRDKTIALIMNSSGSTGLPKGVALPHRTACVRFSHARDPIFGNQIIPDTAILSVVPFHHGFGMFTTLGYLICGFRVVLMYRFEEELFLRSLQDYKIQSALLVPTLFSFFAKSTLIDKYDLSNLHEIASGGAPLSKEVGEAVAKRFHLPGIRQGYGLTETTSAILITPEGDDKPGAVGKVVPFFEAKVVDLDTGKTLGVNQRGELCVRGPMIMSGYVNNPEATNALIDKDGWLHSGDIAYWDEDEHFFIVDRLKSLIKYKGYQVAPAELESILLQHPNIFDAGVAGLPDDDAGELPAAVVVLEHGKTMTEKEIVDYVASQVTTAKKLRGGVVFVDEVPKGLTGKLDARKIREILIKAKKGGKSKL
#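 Purified P. pyralis luciferase, 10 nM final, with Km-level 10 uM D-luciferin and 10 uM ATP in 50 mM Tris acetate pH 7.5, 10 mM Mg acetate, 0.01% Tween-20, 0.05% BSA; 6-point qHTS titration about 60 µM downward; luminescence read.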
# Rab9 prom act: activators of Rab9 promoter | hit rate 2.8% among 320,000 | Potency, µM (highest dose often 9.22 µM), inactives show at the highest dose activation, negative = inhibition, usual class: activators | Huh7 Rab9 promoter-luciferase reporter, luminescence, 24 h | AID 485297; note: % of control where 0% means no effect; nearly all actives have a fitted effect of over 60% in size
#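 Luminescence read-out: Huh7 cells stably expressing Rab9-luciferase, treated 24 h with compound at 37 °C, then lysed with luciferase reagent for 10 min at ambient before reading.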
# SMN2 splice up: enhancers of SMN2 splice variant expression. HEK293 SMN2-luciferase splicing reporter, luminescence, 30-36 h. Potency, µM (doses to about 46.1 µM), inactives show at the highest dose activity change, positive = activation, hits mostly activators. hit rate 2.8% among 210,000; note: % of control where 0% means no effect; nearly all actives have a fitted effect of over 55% in size
#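 HEK293 cells carry an SMN2 minigene-luciferase reporter in which exon 7 inclusion puts luciferase in frame. Cells were seeded at 2000 cells/well, attached for 10-12 hours, then exposed to compounds for 30-36 hours at 37C before ONE-Glo luminescence.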
# KinaseGlo FLuc: Kinase-Glo luciferase inhibition (counter-screen) | Kinase-Glo luciferase, ATP luminescence, 8 min | Potency, µM (highest dose often 38.3 µM), for inactives: at the highest dose activity change, negative = inhibition, usual class: inhibitors | hit rate 0.28% among 200,000 | AID 1379; note: % is set by controls: 0 for no effect and ±100 for the full control effect; nearly all actives have a fitted effect of over 60% in size
#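 Inhibition of Kinase-Glo luciferase light generation was assessed at 10 uM ATP in pH 7.2 imidazole buffer, with luminescence measured after eight minutes at ambient temperature.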
# NPC1 prom act: activates the NPC1 promoter | Huh7 NPC1 promoter luciferase reporter, 24 h | Potency, µM (series often up to 9.22 µM), for the others: top-dose activation, most hits filed as activators | hit rate 2.4% among 320,000 | AID 485313; note: % of control where 0% means no effect; nearly all actives have a fitted effect of over 60% in size
#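 Huh7 reporter cells (NPC1 promoter driving luciferase) are dosed with compound for 24 h at 37 °C, 5% CO2; luciferase detection reagent is then added and luminescence measured after 10 min at ambient temperature.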
# * marks the source's active call; other numbers are inactive results; u = inconclusive; x = no result given; [ ] = dose if it differs, or a comment. Hits are enriched below; roughly 7.3% of the tested compounds scored in any of these assays. Calls come from the whole dose curve; as a rule, active = well fitted curve in the direction sought with a large enough effect; inconclusive = small, poorly fitted or top-dose-only effect, or another doubt; inactive = no such curve, though single readings can be large; an effect the other way counts as inactive or inconclusive. Potency is the fitted concentration of half-maximal effect.
SMILES,FLuc counter,Rab9 prom act,SMN2 splice up,KinaseGlo FLuc,NPC1 prom act
CN(C)c1ccc(/C=N/NC(=O)c2cccc(C(=O)N/N=C/c3ccc(N(C)C)cc3)n2)cc1,u,-5%,2%,-3%,2%
Nc1nc(N)nc(-c2ccc(Cl)cc2)n1,15µM*,u,25%,4%,u
COc1ccc(C(=O)OCC(=O)c2ccc(CNC(C)=O)s2)cc1,11µM*,23%,x,x,9%
O=C(CSc1nnc2[nH]c(=O)cc(-c3ccccc3)n12)Nc1ccc(F)cc1F,1.9µM*,x,x,x,x
N#C/C(=C\c1ccc(F)cc1)c1nc(-c2ccco2)cs1,2.7µM*,u,17%,-2%,u
COc1ccccc1NC(=O)c1csc2c1CCC(C)C2 (stereo not drawn),u,29%,x,-8%,u
COc1ccc(-c2cn3c(n2)sc2cc(C(=O)NC(C)C45CC6CC(CC(C6)C4)C5)ccc23)cc1 (stereo not drawn),-3%,x,x,x,x
COCCn1c(=O)c(C)nc2cnc(N3CCNCC3)nc21,x,x,-3%,-1%,x
O=C(O)Cc1ccc(NC(=O)c2ccc(Cl)c(Cl)c2)cc1,8.5µM*,-5%,12%,1%,2%
COc1ccc2occ(C(=O)c3ccc(N)cc3)c2c1,6µM*,0.63µM*,x,x,1.4µM*
O=S(=O)(c1ccc(C2CCCCC2)cc1)N1CCN(c2cc(Cl)ccc2Cl)CC1,-5%,x,5%,x,x
Cc1cc(C(=O)CSc2nncs2)c(C)n1-c1ccc2c(c1)OCO2,19µM*,2.2µM*,-12%,-1%,u
CCOC(=O)c1ccc(NC(=S)NCCC2=CCCCC2)cc1,7%,4%,-85%,1%,-1%
CC1CCN(c2ncnc3c2cnn3-c2ccc(F)cc2)CC1,3µM*,x,x,x,x
Clc1cccc(C2Nc3cccc4cccc(c34)N2)c1,u,8%,x,x,13%
COc1cccc(N=Nc2ccc3cccnc3c2O)c1,8.5µM*,11%,x,x,20%
S=C(Nc1ccc(Br)cc1)N1CCN(C2CCCCC2)CC1,7%,-9%,-15%,3%,0%
Cc1cccc(NC(=O)c2cnccn2)c1,-18%,17%,x,x,20%
CCC(=O)N(Cc1ccco1)c1nc(-c2ccc(OC)cc2)cs1,-1%,u,-11%,2%,10%
O=C(NC1CCCCCCC1)NC1CCCCC1,17µM*,4µM*,u,0%,3.5µM*
CN1Cc2sc(NC(=S)NC(=O)c3ccccc3)c(C#N)c2CC1(C)C,13µM*,9%,x,x,8%
Cc1cc(/C=C(/C#N)C(=O)Nc2ccccc2)c(C)n1-c1cccnc1,1.5µM*,4µM*,1%,-19%,u
Nc1[nH]ncc1-c1ccc(Cl)cc1,-8%,-4%,2%,-1%,0%
CCOc1ccc(-c2ccc3nnc(SCC(=O)NCC4CCCO4)n3n2)cc1 (stereo not drawn),4%,-8%,x,x,-3%
c1ccc2oc(SCc3cn4ccsc4n3)nc2c1,9.5µM*,3.5µM*,u,-12%,2.8µM*
SMILES,FLuc counter,Rab9 prom act,SMN2 splice up,KinaseGlo FLuc,NPC1 prom act
COC(=O)c1cc(NC(=O)C2COc3ccccc3O2)ccc1Cl (stereo not drawn),-18%,-2%,4%,-2%,7%
Cc1ccc2nc(SCC(=O)c3ccc(O)cc3O)[nH]c2c1,8.5µM*,3.2µM*,x,x,u
c1cncc(-c2nc3ccccc3s2)c1,21µM*,u,x,x,u
COc1ccc(Cl)cc1NC(=O)c1cn(C2CCCC2)c(=O)c2c1c1ccccc1n2C,-2%,x,0%,x,x
Nc1c(C(=O)c2ccc(Br)cc2)oc2ccccc12,-4%,30%,u,-2%,28%
CCOCCc1nn2c(=O)cc(COC(=O)Cc3ccccc3)nc2s1,-3%,x,x,x,x
CCC(=O)Nc1ccc2nc(C3CC3)n(Cc3ccccc3)c(=O)c2c1,u,3.5µM*,u,-16%,u
O=C1O/C(=C\c2ccccc2)c2ccccc21,12µM*,-3%,-5%,1%,-3%
C(=N\n1cnnc1)/c1ccc2ncccc2c1,3%,4%,-7%,-2%,-6%
C[N+](C)(C)CC(=O)N/N=C\c1c(O)ccc2ccccc12,x,x,-17%[9.22 µM],-2%[7.66 µM],x
COc1cccc(OC)c1C(=O)Nc1nc2ccc(S(C)(=O)=O)cc2s1,1%,3%,-1%,-3%,-4%
CCc1cccc(NC(=O)Cn2nc(C)c3sc4ccccc4c3c2=O)c1,-1%,x,x,x,x
CC(=O)Nc1nc(-c2ccc3c(c2)CCN3S(C)(=O)=O)cs1,21µM*,2.5µM*,10µM*,3%,u
CCOC(=O)N1CCC(=NNc2nc3ccccc3s2)CC1,3.4µM*,4µM*,x,x,2.5µM*
O=C1NCCC/C1=N/Nc1cc(F)ccc1F,19µM*,u,x,x,u
COc1cc(Cl)c(C)cc1NC(=O)c1ccc2c(Cl)c3c(nc2c1)CCC3,-5%,x,u,x,x
S=c1nc(SCc2ccccc2)[nH]c2ccccc12,u,-1%,-59%,-1%,0%
N/C(=N/OC(=O)c1ccccc1F)c1nonc1N,4.8µM*,-2%,11%,11µM*,13%
CCOc1ccc(NC(=O)CCNS(=O)(=O)c2ccc3c(c2)CCCC(=O)N3)cc1,-5%,x,x,x,x
CCn1cc(Br)c(C(=O)Nc2ccc(C(=O)OC(C)C)cc2)n1,15µM*,u,-10%,0%,u
Nn1c(Nc2ccccc2)nc2ccccc21,11µM*,4µM*,u,-22%,2.8µM*
COc1ccc(N2C(=O)/C(=C/c3cccs3)NC2=S)cc1,u,0%,u,3%,0%
O=C(NCc1cccnc1)c1nn(-c2ccccc2F)nc1CO,-6%,x,-25%,x,x
COc1ccc(/C=N/Nc2nc3ccccc3o2)cc1O,0.95µM*,u,u,-1%,u
NC(=O)CSc1nnc(NC(=O)C23CC4CC(CC(C4)C2)C3)s1,u,11%,x,x,u
CSCC(=O)N1CCCC(CNC(=O)c2ccc(-c3ccccc3)cc2)C1 (stereo not drawn),21µM*,-2%,x,2%,2%
COc1ccccc1N1CCN(c2nc3c(S(=O)(=O)c4ccccc4)nnn3c3ccc(Cl)cc23)CC1,-1%,x,-4%,x,x
Cc1ccc(NC(=O)CCc2nc3cccnc3n2-c2ccccc2)cc1Cl,1%,x,-11%,x,x
Fc1ccc(Nc2ncnc3onc(-c4ccc(Cl)cc4)c23)cc1Cl,-5%,x,u,x,x
O=S(=O)(c1ccccc1)c1nnn2c1nc(NC1CCCCC1)c1sccc12,-5%,x,x,x,x

# High-throughput results deposited in PubChem by National Center for Advancing Translational Sciences (NCATS).
